# Bioassay records from PubChem.
# MCF10A rereplic: induces DNA re-replication in MCF 10a normal breast cells | MCF 10A DNA re-replication, Hoechst nuclear intensity, 48 h | Potency, µM (titrated, usually from 46.1 µM), inactives show top-dose activity, positive = re-replication, most hits filed as activators | 350,000 tested, 2.9% active | AID 624296; further: % of control where 0% means no effect; nearly all actives have a fitted effect of over 50% in size
# KB-V1 cytotox: KB-V1 MDR subline cytotoxicity; KB-V1 MDR cells viability, CellTiter-Glo, 72 h; Potency, µM (top dose mostly 46.1 µM), hits mostly cytotoxic; 400,000 tested, 3.4% active; further: on the % scale 0 is the no-effect control and ±100 the full control effect; nearly all actives have a fitted effect of over 60% in size
#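 In this primary screen, KB-V1 cells overexpressing P-gp are incubated with library compounds (lowest to highest concentration) for 72 h at 37 degrees C before a luminescent ATP viability read.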
# Gal4-VP16 FLuc: counter-screen for ROR gamma inhibitors: Gal4-VP16 reporter; Drosophila S2 Gal4-VP16 UAS-luciferase, luminescence, 20 h; Potency, µM (doses to about 53.6 µM), for inactives: at the highest dose activity, negative = inhibition, most hits filed as inhibitors; 310,000 tested, 3.5% active;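 further: Gal4-VP16 expression switched on by copper sulfate through the metallothionein promoter; on the % scale 0 is the no-effect control and ±100 the full control effect; nearly all actives have a fitted effect of over 50% in size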
# RORg inh: inhibitors of mouse ROR gamma transcriptional activity; P51450; Drosophila S2 Gal4-RORgamma UAS-luciferase reporter, 20 h; Potency, µM (highest dose often 53.6 µM), for inactives: at the top dose activity change, negative = inhibition, most hits filed as inhibitors; 310,000 tested, 5.4% active; AID 2551; further: on the % scale 0 is the no-effect control and ±100 the full control effect; nearly all actives have a fitted effect of over 60% in size
# Target sequence (P51450 whole entry, looked up, the tested form may be a part): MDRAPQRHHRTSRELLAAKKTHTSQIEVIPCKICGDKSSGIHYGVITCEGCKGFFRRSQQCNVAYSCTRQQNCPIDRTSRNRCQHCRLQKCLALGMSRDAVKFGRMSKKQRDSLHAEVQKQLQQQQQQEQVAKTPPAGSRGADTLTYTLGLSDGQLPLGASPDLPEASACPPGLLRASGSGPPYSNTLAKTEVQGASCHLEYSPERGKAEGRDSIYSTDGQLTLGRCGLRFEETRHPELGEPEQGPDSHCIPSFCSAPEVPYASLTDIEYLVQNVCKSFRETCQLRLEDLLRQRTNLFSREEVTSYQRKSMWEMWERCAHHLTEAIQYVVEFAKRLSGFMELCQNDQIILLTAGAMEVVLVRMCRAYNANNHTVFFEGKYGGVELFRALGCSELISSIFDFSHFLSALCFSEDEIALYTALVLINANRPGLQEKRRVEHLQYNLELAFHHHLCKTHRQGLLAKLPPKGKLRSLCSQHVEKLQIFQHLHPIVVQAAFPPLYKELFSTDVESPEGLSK
#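 A Gal4/UAS one-hybrid system in insect cells: metallothionein-promoter Gal4–ROR gamma fusion plus Photinus luciferase reporter. Copper sulfate 700 uM final, 20 hr ambient incubation, luminescent detection after 10 min with reagent.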
# KB-3-1 cytotox: kills parental KB-3-1 adenocarcinoma cells | KB-3-1 viability, CellTiter-Glo ATP luminescence, 72 h | Potency, µM (top dose mostly 46.1 µM), most hits filed as cytotoxic | 400,000 tested, 1.4% active; further: on the % scale 0 is the no-effect control and ±100 the full control effect; nearly all actives have a fitted effect of over 60% in size
#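 72 h, 37 °C compound treatment of KB-3-1 parental cells; CellTiter-Glo added, 10 min, luminescence read. Data corrected against DMSO-only plates and normalized before curve fitting.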
# SW480 rerep: inducers of DNA re-replication in SW480 colon cancer cells. 340,000 tested, 1.8% active. Potency, µM (titrated, usually from 46.1 µM), for inactives: at the top dose re-replication activation, usual class: activators. SW480 DNA re-replication, Hoechst DNA content imaging, 48 h; further: % of control where 0% means no effect; nearly all actives have a fitted effect of over 55% in size
#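 250 cells/well; 23 nL cpd via pin tool; 48 hr, 37 C, 5% CO2; Hoechst 40 min; imager read of total nuclear intensity, ex 405/em 500-530 nm.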
# The depositor's hits bear a star; i = inactive; ? = inconclusive; . = no result given; [ ] = another dose, or the depositor's remark. Only some compounds are listed: those with a hit (about 10% of all), similar ones and a draw of the others. The call rests on the fitted dose curve; in most records, active means well fitted curve in the direction sought with a large enough effect; inconclusive means small, poorly fitted or top-dose-only effect, or another doubt; inactive means no such curve, though single readings can be large; an effect the other way counts as inactive or inconclusive. Potency means the concentration at half of the fitted maximal effect.
SMILES,MCF10A rereplic,KB-V1 cytotox,Gal4-VP16 FLuc,RORg inh,KB-3-1 cytotox,SW480 rerep
Cc1ccc(/C=N/NC(=O)c2c(-c3ccccc3)noc2C)o1,-16%,i,?,13µM*,i,-2%
Cc1nc2cc(NC(=O)c3ccc(Br)s3)ccc2s1,14%,i,?,5µM*,i,1%
CN(C)S(=O)(=O)c1cccc(NC(=S)NN=C(Cc2ccccc2)Cc2ccccc2)c1,1%,i,?,13µM*,i,-2%
COc1ccc(C(=O)N/N=C(\c2ccccc2)c2ccccn2)cc1,?,0.65µM*,0.5µM*,0.71µM*,i,?
CC(C)CCOc1ccc(-c2c(=O)n(OCc3ccc([N+](=O)[O-])cc3)c3ccccc3[n+]2[O-])cc1,1.8µM*,?,-4%,?,i,?
CC(=O)N1c2ccc(S(=O)(=O)N3CCCC(C(=O)N4CCC(C)CC4)C3)cc2CC1C (stereo not given),-1%,21µM*,-15%,-30%,i,-7%
CC(C)OCCCNC(=O)c1ccc(Br)cc1,-2%,i,?,9%,i,-8%
CCCCN(CCCC)C(=S)N/N=C/c1c(C)[nH]n(-c2ccccc2)c1=O,?,i,5µM*,1.6µM*,?,?
COc1ccccc1OCC(=O)Nc1ccc(S(=O)(=O)N2CCOCC2)cc1,?,i,11%,-4%,i,?
Cc1c(C(=O)Nc2nccs2)oc2ccc(Br)cc12,?,8.2µM*,.,.,5.8µM*,10%
CCOC(=O)C1=C(N)Oc2ccc(Br)cc2C1C(C#N)C(=O)OCC (stereo not given),.,.,-11%,-3%,.,.
Cc1cc(C)n(CC2CC(=O)N(c3ccc(F)c(Cl)c3)C2=O)n1 (stereo not given),3%,i,4%,14µM*,i,-2%
Cc1nc(=S)c2ccccc2[nH]1,-1%,i,?,10µM*,i,-6%
CCCCN=C1NC(=O)C(CC(=O)Nc2ccc(Cl)cc2)S1 (stereo not given),2%,i,-5%,21%,i,-2%
CCCCCc1c(C)nc(Nc2ccc(F)cc2)[nH]c1=O,113%,?,?,-1%,i,?
CC1CN(S(=O)(=O)c2cccc3nsnc23)CC(C)O1 (stereo not given),18µM*,i,-2%,-43%,?,21%
CCOC(=O)/C(=N\Nc1ccccc1)P(=O)(c1ccccc1)c1ccccc1,3%,12µM*,-12%,-8%,i,-14%
CCOc1ccc(NC(=O)c2ccc(OCC3CCCO3)cc2)cc1S(=O)(=O)N(CC)CC (stereo not given),3%,2.6µM*,.,.,i,4%
O=C(CC1S/C(=N/N=C/c2cccnc2)NC1=O)Nc1ccccc1 (stereo not given),17%,i,3%,6%,i,-1%
OC(CCN1CCC2CCC(C2)C1)c1ccc(Br)cc1 (stereo not given),17%,i,.,.,?,15µM*
COC(=O)C(C(=O)OC)[C@@H]1O[C@@]23COC=C[C@]2(C)[C@H]3c2ccccc21,.,.,-14%,17%,.,.
CCc1cccc2c(C(=O)CN3C(=O)NC4(CCc5ccccc54)C3=O)c[nH]c12 (stereo not given),15µM*,?,.,.,?,?
O=c1cc(-c2ccc(O)cc2)oc2cc(OC3OC(CO)C(O)C(O)[C@H]3O[C@@H]3OC[C@@](O)(CO)C3O)cc(O)c12 (stereo not given in full),.,.,1%,2%,.,.
Nc1ncc(-c2ccccc2)c(-c2ccc(OCc3ccccc3)cc2O)n1,21µM*,i,-10%,40%,?,?
Cc1cc(O)c(Sc2ncn[nH]2)cc1NS(=O)(=O)c1ccc(Cl)cc1,6%,i,.,.,?,1%
SMILES,MCF10A rereplic,KB-V1 cytotox,Gal4-VP16 FLuc,RORg inh,KB-3-1 cytotox,SW480 rerep
CSc1nnc(-c2cc3c(s2)-c2ccccc2CC3)o1,?,?,-30%,1.3µM*,i,0%
COC(=O)c1cc(OC)c(OC)cc1NC(=O)c1ccc(C)cc1,8%,3.3µM*,13%,-21%,i,5%
COc1ccc(-c2ccc(CCC(=O)O)o2)cc1,?,i,-19%,?,?,?
Cc1ccc(Cc2c(-c3ccccc3)nc3cc(C)c(Br)c(C)n23)cc1,.,i,.,.,i,.
COc1ccccc1/C=C/c1ccc2ccccc2n1,.,i,.,.,i,.
COC(=O)/C=C/c1ccc2c(c1)OCO2,0%,?,-2%,24%,i,0%
O=C(CSc1nc2ccccc2c(=O)n1-c1ccc(F)cc1)NCc1ccco1,8%,12µM*,19%,2%,i,-3%
C/C(=N/NC(N)=S)c1cc2ccc(O)cc2oc1=O,18µM*,i,-10%,?,i,?
Clc1cccc(Cl)c1Cn1cnc2c(NCc3ccco3)ncnc21,16µM*,3.5µM*,-8%,1%,?,10µM*
O=C(NC1CC1)c1ccc2nc(-c3ccco3)c(-c3ccco3)nc2c1,.,i,.,.,i,.
COc1ccc(/C=C2/SC(=S)N(CCCC(=O)N3CCN(C)CC3)C2=O)cc1,?,?,2.5µM*,1.4µM*,?,-2%
COc1ccc(CNC(=S)Nc2ccccc2)cc1Cl,8%,i,?,?,i,-3%
S=c1[nH]nc(-c2ccc(Cl)cc2Cl)n1-c1ccc(Cl)cc1,-1%,?,?,6.3µM*,i,1%
Cc1ccc(C)c(N2CCN(S(=O)(=O)c3ccc4[nH]c5c(c4c3)CCCCC5)CC2)c1,.,?,.,.,i,.
CC(C)CCNC(=O)/C=C/c1ccc(Br)cc1,1%,?,8%,34%,i,-9%
N[C@@](C(=O)O)(c1ccc(P(=O)(O)O)cc1)C1CC1,.,.,-10%,2%,.,.
CNC(=O)N(O)C1N(/N=C/c2ccc(C)cc2)C(=S)SC1(C)C (stereo not given),1%,i,6%,5%,i,?
COc1ccccc1OCCNC(=O)c1ccccc1C,-1%,i,14%,-2%,i,-4%
CC1=C(C(=O)N2CCCCCC2)CC(CC(=O)NC2CCCC2)C(=O)N1Cc1ccc(C(C)(C)C)cc1 (stereo not given),.,?,.,.,i,.
CCN(CC)C(=O)CSc1nc2cc3c(cc2c(=O)n1CCCC(=O)NCCc1ccc(OC)c(OC)c1)OCO3,-2%,i,-14%,0%,i,-3%
